# Laboratory results: PubChem BioAssay AID504466 (National Center for Advancing Translational Sciences (NCATS), 2011)
# Screen size: about 330,000 compounds; about 4,200 (1.3%) were called active. A call without a number means that no potency is given here. Inconclusive results (about 6%) are left out. Calls come from the whole dose curve; as a rule, active = well fitted activation curve with a large enough effect; inconclusive = small, poorly fitted or top-dose-only effect; inactive = no such curve, though single readings can be large or run the other way. The full list was thinned out, with actives kept by preference.
# Assay: qHTS screen for small molecules that induce genotoxicity in human embryonic kidney (HEK293T) cells expressing luciferase-tagged ELG1; note: nearly all actives have a fitted effect of over 60% in size
# Conditions: HEK293T ELG1-luciferase reporter, luminescence, 16 h; series mostly up to 46 µM
# Method in brief: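 Cells (2,000/well) expressing the ELG1-luciferase fusion are dosed by pin tool and kept 16 hr at 37 °C, 5% CO2. Signal comes from ONE-Glo luciferase reagent after 30 min at room temperature.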
# Potency is the fitted concentration of half-maximal effect.
row,SMILES,Potency
1,CC1CCCCC12NC(=O)N(CC(=O)N1CCN(c3ccccc3)CC1)C2=O (stereo unspecified),inactive
2,COc1ccccc1CNC(=O)c1ccc(Cl)c(S(=O)(=O)N2CCCC2)c1,inactive
3,Cc1cccnc1CC(C)NC(=O)c1cc(COc2cncc(Cl)c2)on1 (stereo unspecified),inactive
4,O=C(N[C@H]1C/C=C\C(c2ccc(F)cc2)N(Cc2ccccc2)C(=O)C1)OCC1c2ccccc2-c2ccccc21 (stereo partly specified),inactive
5,CC1CCCCC1NC(=O)COc1ccc(C#N)cc1 (stereo unspecified),inactive
6,O=C(NCCCn1ccnc1)c1ccccc1F,inactive
7,Clc1ccc(-n2nnnc2-c2cnc(-c3ccccn3)nc2-c2cccs2)cc1,inactive
8,CC(=O)c1ccc(NC(=O)CSc2nc3ccccc3c(=O)n2CCCN2CCOCC2)cc1,inactive
9,Cc1ccc(-c2noc(CSc3nnc(-c4ccccc4)n3C)n2)cc1,inactive
10,COc1c(Cl)cc(C(=O)Nc2ccc(Cl)cn2)cc1Cl,inactive
11,COc1ccc(C(=O)NCc2ccccc2C)cc1S(=O)(=O)NC1CCCC1,inactive
12,CN(Cc1ccc(F)cc1)C(=O)CN1C(=O)c2ccccc2S1(=O)=O,inactive
13,COc1ccc(C(=O)CC(=O)c2ccc(C)cc2)c(O)c1,inactive
14,O=C(Cn1cnc2c(OCc3ccccc3)ncnc21)NCc1nc2ccccc2[nH]1,inactive
15,CC1CCCCC12NC(=O)N(CC(=O)OCc1c(F)cccc1Cl)C2=O (stereo unspecified),inactive
16,O=C(c1cc(-c2ccc(F)cc2)on1)N1CCN(c2ccc(F)cc2)CC1,inactive
17,COc1ccccc1Cc1nc(-c2ccc(C)cc2)no1,18.4 µM (active)
18,Cc1ccc(SCCC(=O)Nc2cc(C)on2)cc1,inactive
19,Cc1nc2cc(NC(=O)Nc3cccc(F)c3)ccc2n1C,0.92 µM (active)
20,COc1ccc(C(=O)COC(=O)CN2C(=O)C3CC=CCC3C2=O)c(OC)c1 (stereo unspecified),inactive
21,Cc1ccc(-n2cc3ccc([N+](=O)[O-])cc3n2)cc1,2.91 µM (active)
22,Cc1ccc(NC(=O)c2ccc(Cl)nc2)cc1S(=O)(=O)N1CCOCC1,inactive
23,C=C(C)CSc1nnc(-c2ccc(C)cc2)n1N,10 µM (active)
24,O=C(O)Cc1ccc(NC(=O)Nc2cccc3ccccc23)cc1,inactive
25,COc1ccc2[nH]c3c(c2c1)CCN1C(=O)C(CC(=O)NCc2cccc(C(F)(F)F)c2)C[C@H](C(=O)N2CCOCC2)[C@@]31C (stereo partly specified),inactive
26,COc1cccc(/C=C/c2ccc3ccccc3n2)c1OC(C)=O,0.206 µM (active)

row,SMILES,Potency
1,COC(=O)c1ccc(CNC(=O)c2ccc(S(=O)(=O)N3CCCCCC3)cc2)cc1,inactive
2,CCOC(=O)N1CCN(C(=O)COc2ccc3oc4c(c3c2)CCCC4)CC1,inactive
3,CC(=O)c1ccc2c(c1)OCCOCCOc1ccc(C(C)=O)cc1OCCOCCO2,inactive
4,Cc1ccc(-c2csc(NC(=O)Cn3[nH]c(=O)c4ccccc4c3=O)n2)cc1,inactive
5,COc1ccccc1N(CC(=O)N/N=C(\C)c1ccccc1O)S(=O)(=O)c1ccc(C)cc1,inactive
6,COc1cc(OC)c2c(-c3cccc(-c4cccc(N)c4)c3)cc(=O)oc2c1,inactive
7,CC[C@]12c3[nH]c4ccc(Cl)cc4c3CCN1C(=O)[C@@H](CC(=O)NCCN1CCOCC1)C[C@@H]2C(=O)N1CCN(C(=O)C2CC2)CC1,inactive
8,C=CC[C@@H](CC(=O)NCCO)C(=O)N[C@H](C)COC(=O)[C@@H](CC=C)CC(=O)OC(C)(C)C,inactive
9,CN(CCO)c1ccc(/C=N/Nc2nncc3ccccc23)cc1,0.116 µM (active)
10,O=C(Nc1ccon1)c1sc2ccccc2c1Cl,13 µM (active)
11,C[C@H](NS(=O)(=O)c1ccc(Cl)cc1)C(=O)OCC(=O)N1CCOCC1,inactive
12,Cc1ccc(C)c(N2CCN(C(=O)CCc3nc(-c4cccc(C(F)(F)F)c4)no3)CC2)c1,inactive
13,Cc1ccc(S(=O)(=O)NCCC(=O)Nc2ccc(C)c(Cl)c2)cc1C,inactive
14,CC(C)COc1ccc(C(=O)NNC(=O)CCC(=O)c2cccs2)cc1,inactive
15,CC(=O)Nc1cccc(Nc2nc(-c3cccs3)nc3ccccc23)c1,inactive
16,Nc1ccc(-c2nnc(-c3ccccc3)o2)cc1,16.4 µM (active)
17,Cc1ccc(C(=O)Nc2nnc(-c3cccs3)s2)cc1C,8.2 µM (active)
18,COc1ccc(-c2sc3ccc(OC)cc3c2C#Cc2ccccn2)cc1,inactive
19,C/C(=N\O)C1(C)N(O)C(C)(C)C(c2ccc(Br)cc2)=[N+]1[O-] (stereo unspecified),inactive
20,Cc1ccc(C)c(NC(=O)COC(=O)c2nn(C)c(=O)c3ccccc23)c1,inactive
21,COc1ccc(S(=O)(=O)N(C)C)cc1NC(=O)CSc1ncccn1,inactive
22,COC(=O)[C@]1(Cc2ccccc2)N[C@H](CN(C)S(=O)(=O)c2ccc(OC(F)(F)F)cc2)[C@@H]2C(=O)N(Cc3ccccc3)C(=O)[C@@H]21,inactive
23,Cc1cccc(C)c1OCCN1CCOCC1,inactive
24,Cc1cc2nc(SCCN3CCOCC3)[nH]c2cc1C,18.4 µM (active)
25,COc1cc(/C=C2\Oc3ccc(C#Cc4ccc(O)cc4)cc3C2=O)cc(OC)c1,inactive
26,O=C(CSc1ccsc1[N+](=O)[O-])N1CCCCC1,inactive

row,SMILES,Potency
1,O=C(Cn1cc(C(F)(F)F)ccc1=O)Nc1ccc2c(c1)OCCO2,inactive
2,O=C(Nc1ccc(NC(=O)c2cccs2)cc1)c1ccc2ccccc2c1,inactive
3,O=C(COC(=O)Cn1cnc2ccccc21)Nc1cccc2c1C(=O)c1ccccc1C2=O,inactive
4,COc1ccc(C(=O)Cc2cnn(-c3ccccc3)c2)c(O)c1,18.4 µM (active)
5,CC(C)(C)OC(=O)C[C@@H]1C/C=C\C[C@@H](CC(=O)N[C@H](CO)Cc2ccccc2)C(=O)NCCOC1=O,inactive
6,CN1C/C(=C/c2cccs2)C(=O)/C(=C\c2cccs2)C1,inactive
7,COc1cc(C2CC(=O)Oc3cc(OC)c(OC)c(OC)c32)cc(OC)c1OC (stereo unspecified),inactive
8,Cc1cc(CN(C)C(=O)c2cc(COc3ccc(C)c(C)c3)on2)n[nH]1,2.91 µM (active)
9,CCOC(=O)c1[nH]c2ccc(C)cc2c1N=C(C)N(C)C,inactive
10,C=CCNC(=O)c1cc(-c2ccccc2O)on1,18.4 µM (active)
11,COC(=O)c1ccc(NC(=O)c2ccco2)cc1,20.6 µM (active)
12,COc1ccc2[nH]c3c(c2c1)CCN1C(=O)C(CC(=O)NCCCN(C)C)C[C@H](C(=O)N2CCOCC2)[C@@]31CCC1CCCC1 (stereo partly specified),inactive
13,COc1cccc(-c2nnc(SCCOc3ccc4c(C)cc(=O)oc4c3)o2)c1,inactive
14,O=C(Nc1ccncc1)c1cc2ccccc2o1,inactive
15,O=C(NCc1ccco1)c1nn2cccnc2c1Cl,inactive
16,COc1cccc(-c2cc(C(=O)N3CCN(c4ccccc4OC)CC3)no2)c1,inactive
17,COc1ccc(CCNC(=O)COC(=O)c2ncc(Cl)c(Cl)c2Cl)cc1OC,inactive
18,C[C@H]1COC(=O)[C@H](CC(=O)OC(C)(C)C)C/C=C\C[C@@H](CC(=O)N[C@H](CO)Cc2ccccc2)C(=O)N1,inactive
19,C[C@H](CO)N1C[C@H](C)[C@@H](CN(C)C(=O)Nc2ccc3c(c2)OCO3)Oc2c(cccc2N(C)C)C1=O,inactive
20,Cc1cc(C)cc(NC(=O)N2CCCCCCC2)c1,inactive
21,CCc1ccc(-c2cc(C(=O)NCc3ccco3)c3ccccc3n2)s1,inactive
22,C/C(CC(=O)Nc1ccc(N(C)C)cc1)=N\NC(=O)c1ccccc1F,inactive
23,Cn1c(N)c(C(=O)COC(=O)c2cccc(S(=O)(=O)N3CCOCC3)c2)c(=O)n(C)c1=O,inactive
24,O=c1c2c(nc3n1CCCCC3)sc1c(O)cccc12,2.06 µM (active)
25,C#CCOCCOCCOCCNc1nc(N2CCN(C(=O)C([C@@H](C)O)n3cc([C@@H](N)CCCCN)nn3)CC2)nc(N2CCN(C(=O)[C@H](CCCCN)n3cc(CN)nn3)CC2)n1 (stereo partly specified),inactive
26,O=C(c1cc(-c2ccc(O)cc2)on1)N1CCCc2ccccc21,inactive

row,SMILES,Potency
1,COc1ccc(OCc2cc(C(=O)NCC3(C)COC3)no2)c(Cl)c1,inactive
2,Cc1cccc(NC(=O)COc2ccccc2C)n1,18.4 µM (active)
3,O=C(CSc1nnc2ccccn12)c1ccccc1,11.6 µM (active)
4,CC(=O)Nc1cccc(-c2cnc3ccccc3n2)c1,10.3 µM (active)
5,CCCCN1Cc2c(nc3cc(-c4ccccc4)[nH]n3c2=O)C1=O,inactive
6,Cc1cc(O)cc(O)c1C(=O)Cc1cnn(-c2ccccc2)c1,inactive
7,O=C(COC(=O)c1n[nH]c2ccccc12)Nc1ccccc1Br,inactive
8,Cc1ccc2nc(-c3ccc(SCC(=O)Nc4cc(C)on4)nc3)[nH]c2c1,1.84 µM (active)
9,COc1cc(OC)cc(C(=O)N[C@H](C(=O)NNC(=O)c2ccc(Br)cc2)C(C)C)c1,inactive
10,Cc1ccc(-n2c(C)cc(C(=O)CN3C(=O)C(=O)N(C4CCCC4)C3=O)c2C)cc1,inactive
11,COc1ccc(CNC(=O)C[C@H]2C[C@H](C(=O)N3CCOCC3)[C@@]3(CCC4CCCC4)c4[nH]c5ccc(Cl)cc5c4CCN3C2=O)cc1OC,inactive
12,CCN(C[C@H]1N[C@@](CC)(C(=O)OC)[C@H]2C(=O)N(Cc3ccccc3)C(=O)[C@@H]12)S(=O)(=O)c1ccc(C(F)(F)F)cc1,inactive
13,COc1ccc(-c2csc(-c3cccs3)n2)cc1OC,16.4 µM (active)
14,Cc1cccc(C)c1OC(=O)CSc1nnc(-c2ccccc2)o1,inactive
15,CCc1c(C)sc(NC(=O)c2ccc(Br)o2)c1C(=O)OC,inactive
16,Oc1c(Br)cccc1/C=N/Nc1c(F)c(F)c(F)c(F)c1F,inactive
17,CS(=O)(=O)N1CCN(c2cccc(Cl)n2)CC1,inactive
18,COCCN(CCOC)S(=O)(=O)NC[C@H]1O[C@@H](n2cnc3c(N)ncnc32)[C@H](O)[C@@H]1O,inactive
19,O=C(Oc1ccc(-c2nc(-c3ccccn3)no2)cc1)c1ccccc1,0.517 µM (active)
20,Cc1ccc(S(=O)(=O)NCC(=O)NNC(=O)c2ccc(Br)cc2)cc1C,inactive
21,COc1ccc2oc(-c3cccc(NC(=O)CSc4ccc(Cl)cc4)c3)nc2c1,inactive
22,CNC[C@H]1Oc2c(NC(=O)C3CCCCC3)cccc2C(=O)N([C@H](C)CO)C[C@@H]1C,inactive
23,O=C1CCC/C=C\C[C@@H](CC(=O)N(CCO)Cc2ccccc2)C(=O)NCCO1,inactive
